The supplement of paper PMC8728848
The entries come from a sample that favours the strongest signals as a whole.

Assays:
Assay in all cases: glycan array binding signal (z-score within array); higher = stronger binding
Conditions in all cases: glycan notation: IUPAC condensed, linker removed
[1] = biological target: Gal(b1-4)GlcNAc(b1-3)[GlcNAc(b1-6)]Gal(b1-4)GlcNAc
In short: (§1)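 The binding signal is a Z-score computed within each array and averaged over linkers. Arrays of the same protein sequence at different concentrations or buffers were also averaged together. Data originate from 3228 arrays in the Consortium for Functional Glycomics database, kept only where the protein sequence was available.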

Gal(b1-4)GlcNAc6P = biological target: Gal(b1-4)GlcNAc6P
In short: as §1

Gal3S(b1-4)Glc = biological target: Gal3S(b1-4)Glc
In short: as §1

Gal3S(b1-4)Glc6S = biological target: Gal3S(b1-4)Glc6S
In short: as §1

[2] = biological target: Gal3S(b1-4)[Fuc(a1-3)]GlcNAc6S
In short: as §1

Gal3S6S(b1-4)GlcNAc = biological target: Gal3S6S(b1-4)GlcNAc
In short: as §1

Gal4S6S(b1-4)GlcNAc = biological target: Gal4S6S(b1-4)GlcNAc
In short: as §1

Gal6S(b1-4)Glc = biological target: Gal6S(b1-4)Glc
In short: as §1

[3] = biological target: GalNAc(a1-3)GalNAc(b1-3)Gal(a1-4)Gal(b1-4)Glc
In short: as §1

[4] = biological target: GalNAc(a1-3)GalNAc(b1-3)Gal(a1-4)Gal(b1-4)GlcNAc
In short: as §1

GalNAc(b1-4)Gal(b1-4)Glc = biological target: GalNAc(b1-4)Gal(b1-4)Glc
In short: as §1

GalNAc3S(b1-4)GlcNAc = biological target: GalNAc3S(b1-4)GlcNAc
In short: as §1

[5] = biological target: Glc(a1-6)Glc(a1-6)Glc(a1-6)Glc
In short: as §1

[6] = biological target: GlcNAc(b1-3)Gal(b1-4)GlcNAc(b1-3)Gal(b1-4)GlcNAc(b1-3)Gal(b1-4)GlcNAc(b1-3)Gal(b1-4)GlcNAc(b1-2)Man(a1-3)[GlcNAc(b1-3)Gal(b1-4)GlcNAc(b1-3)Gal(b1-4)GlcNAc(b1-3)Gal(b1-4)GlcNAc(b1-3)Gal(b1-4)GlcNAc(b1-2)Man(a1-6)]Man(b1-4)GlcNAc(b1-4)[Fuc(a1-6)]GlcNAc
In short: as §1

[7] = biological target: GlcNAc(b1-4)[GlcNAc(b1-6)]GalNAc
In short: as §1

[8] = biological target: Man(a1-3)[Man(a1-6)]Man(a1-6)[Man(a1-2)Man(a1-3)]Man(b1-4)GlcNAc(b1-4)GlcNAc
In short: as §1

[9] = biological target: Man(a1-3)[Man(a1-6)]Man(a1-6)[Man(a1-3)]Man
In short: as §1

Man(a1-6)Man = biological target: Man(a1-6)Man
In short: as §1

[10] = biological target: Neu5Ac(a2-3)Gal(b1-3)[Fuc(a1-4)]GlcNAc(b1-3)Gal(b1-4)[Fuc(a1-3)]GlcNAc
In short: as §1

[11] = biological target: Neu5Ac(a2-3)Gal(b1-3)[Neu5Ac(a2-6)]GalNAc
In short: as §1

[12] = biological target: Neu5Ac(a2-3)Gal(b1-4)GlcNAc(b1-2)Man
In short: as §1

[13] = biological target: Neu5Ac(a2-3)Gal(b1-4)GlcNAc(b1-2)Man(a1-3)[GlcNAc(b1-4)][Neu5Ac(a2-3)Gal(b1-4)GlcNAc(b1-2)Man(a1-6)]Man(b1-4)GlcNAc(b1-4)GlcNAc
In short: as §1

[14] = biological target: Neu5Ac(a2-3)[GalNAc(b1-4)]Gal(b1-4)GlcNAc
In short: as §1

[15] = biological target: Neu5Ac(a2-6)Gal(b1-4)GlcNAc(b1-2)Man(a1-3)[Gal(b1-4)GlcNAc(b1-2)Man(a1-6)]Man(b1-4)GlcNAc(b1-4)GlcNAc
In short: as §1

[16] = biological target: Neu5Ac(a2-6)Gal(b1-4)GlcNAc(b1-2)Man(a1-3)[GlcNAc(b1-4)][Neu5Ac(a2-6)Gal(b1-4)GlcNAc(b1-2)Man(a1-6)]Man(b1-4)GlcNAc(b1-4)GlcNAc
In short: as §1

[17] = biological target: Neu5Ac(a2-6)Gal(b1-4)GlcNAc(b1-2)[Neu5Ac(a2-6)Gal(b1-4)GlcNAc(b1-4)]Man(a1-3)[GlcNAc(b1-4)][Neu5Ac(a2-6)Gal(b1-4)GlcNAc(b1-2)[Neu5Ac(a2-6)Gal(b1-4)GlcNAc(b1-6)]Man(a1-6)]Man(b1-4)GlcNAc(b1-4)GlcNAc
In short: as §1

[18] = biological target: Neu5Ac(a2-6)Gal(b1-4)GlcNAc(b1-3)Gal(b1-4)GlcNAc(b1-2)Man(a1-3)[Neu5Ac(a2-6)Gal(b1-4)GlcNAc(b1-3)Gal(b1-4)GlcNAc(b1-2)Man(a1-6)]GalNAc
In short: as §1

[19] = biological target: Neu5Ac(a2-6)GalNAc(b1-4)GlcNAc6S
In short: as §1

Neu5Ac(a2-8)Neu5Ac = biological target: Neu5Ac(a2-8)Neu5Ac
In short: as §1

[20] = biological target: Neu5Ac(a2-8)Neu5Ac(a2-8)Neu5Ac(a2-8)Neu5Ac(a2-3)[GalNAc(b1-4)]Gal(b1-4)Glc
In short: as §1

B1: Clone646PsrP (Streptococcus pneumoniae) (protein)
chain: MDHHHHHHHHASENLYFQGAPAINASLNIAKSETKVYTGEGVDSVYRVPIYYKLKVTNDGSKLTFTYTVTYVNPKTNDLGNISSMRPGYSIYNSGTSTQTMLTLGSDLGKPSGVKNYITDKNGRQVLSYNTSTMTTQGSGYTWGNGAQMNGFFAKKGYGLTSSWTVPITGTDTSFTFTPYAARTDRIGINYFNGGGKVVESSTTSQSLSQSKSLSVSAS
[1]
  glycan array binding signal (z-score): -0.238
Gal(b1-4)GlcNAc6P
  glycan array binding signal (z-score): 2.57
Gal3S(b1-4)Glc
  glycan array binding signal (z-score): 1.81
Gal3S(b1-4)Glc6S
  glycan array binding signal (z-score): 1.63
[2]
  glycan array binding signal (z-score): 3.08
Gal3S6S(b1-4)GlcNAc
  glycan array binding signal (z-score): 2.75
Gal4S6S(b1-4)GlcNAc
  glycan array binding signal (z-score): 0.386
Gal6S(b1-4)Glc
  glycan array binding signal (z-score): -0.221
[3]
  glycan array binding signal (z-score): -0.265
[4]
  glycan array binding signal (z-score): -0.546
GalNAc(b1-4)Gal(b1-4)Glc
  glycan array binding signal (z-score): 2.93
GalNAc3S(b1-4)GlcNAc
  glycan array binding signal (z-score): 2.09
[5]
  glycan array binding signal (z-score): 3.01
[6]
  glycan array binding signal (z-score): -0.863
[7]
  glycan array binding signal (z-score): -0.205
[8]
  glycan array binding signal (z-score): 1.06
[9]
  glycan array binding signal (z-score): 3.32
Man(a1-6)Man
  glycan array binding signal (z-score): 4.74
[10]
  glycan array binding signal (z-score): -0.482
[11]
  glycan array binding signal (z-score): -0.254
[12]
  glycan array binding signal (z-score): 2.89
[13]
  glycan array binding signal (z-score): -0.995
[14]
  glycan array binding signal (z-score): -0.733
[15]
  glycan array binding signal (z-score): -0.713
[16]
  glycan array binding signal (z-score): -0.966
[17]
  glycan array binding signal (z-score): -0.332
[18]
  glycan array binding signal (z-score): -0.421
[19]
  glycan array binding signal (z-score): -0.113
Neu5Ac(a2-8)Neu5Ac
  glycan array binding signal (z-score): 0.174
[20]
  glycan array binding signal (z-score): -0.64
